Test systems include HCT-15 colon; HT29 colon; SNB-75 CNS; SNB-19 CNS; PC-3 prostate; SK-MEL-5 melanoma; UACC-62 melanoma; LOX IMVI melanoma; SK-MEL-28 melanoma; SK-MEL-2 melanoma; EKVX NSCLC; SN12C renal; UO-31 renal; TK-10 renal; ACHN renal; CAKI-1 renal; A498 renal; CCRF-CEM leukemia; MOLT-4 leukemia.
Assay in all cases: NCI-60 one-dose screen, 48 h (100 = growth as untreated, 0 = no growth, -100 = all killed)
Conditions in all cases: 10 µM unless noted

About 83,000 compounds went through this panel and 20% of them were active in at least one assay; those are over-represented in the sample as a whole.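 Percent growth is the endpoint: 0 to 100 indicates growth inhibition (40 means 60% inhibition), 0 means no net growth, and negative values indicate cell death.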 Unmarked numbers belong to inactive results. Activity calls are given as the source filed them. Rule for the calls: active = growth percent below 10; inactive = the rest.

As to `Cc1ccc(S(=O)(=O)OCC(=O)Nc2ccc(C(=O)O)c(O)c2)cc1`, the growth in the assay on HCT-15 colon was 109%; in the assay with HT29 colon, 98.6%; in the assay on SNB-75 CNS it was 98.8%; in the assay on SNB-19 CNS, 108%; in the assay on PC-3 prostate, 91.3%; in the assay with SK-MEL-5 melanoma it was 96.3%. The growth in the assay on UACC-62 melanoma is 99.9%; in the assay with LOX IMVI melanoma, 78.5%; in the assay on SK-MEL-28 melanoma, 98.6%; with SK-MEL-2 melanoma, 39.5%; in the assay on EKVX NSCLC it was 103%; in the assay with SN12C renal, 105%. Also, the growth in the assay on UO-31 renal was 53%; with TK-10 renal it was 118%; in the assay with ACHN renal it was 102%; in the assay on CAKI-1 renal, 102%; in the assay on A498 renal, 99.3%; with CCRF-CEM leukemia, 83.5%. Also, in the assay with MOLT-4 leukemia, the growth was 57.1%.

Consider `O=C1Nc2cc(Cl)ccc2/C1=C/c1ccc(N2CCOCC2)s1`, for which the growth in the assay with HCT-15 colon was 112%; in the assay on HT29 colon it was 97.3%; in the assay with SNB-75 CNS, 101%; in the assay with SNB-19 CNS, 86.6%; in the assay on PC-3 prostate, 92.5%; in the assay on UACC-62 melanoma it was 103%. Also, the growth in the assay on LOX IMVI melanoma was 106%; in the assay on SK-MEL-28 melanoma it was 114%; in the assay on SK-MEL-2 melanoma it was 91.4%; with EKVX NSCLC it was 105%; in the assay with SN12C renal, 104%; in the assay with UO-31 renal, 85.9%. The growth with TK-10 renal is -3.94% (active); in the assay with ACHN renal, 114%; in the assay on CAKI-1 renal, 100%; with A498 renal, 87.1%; in the assay with MOLT-4 leukemia, 92.8%.

As to `COc1cc(/C=C/C(=O)c2ccccc2O)ccc1OCCCOc1cc2c(cc1OC)C(=O)N1CCC[C@H]1C=N2`, the growth with HCT-15 colon was -3.51% (active); with HT29 colon, -41.4% (active); in the assay on SNB-75 CNS, -57.7% (active); with SNB-19 CNS it was -1.67% (active); with PC-3 prostate it was 10.7%; with SK-MEL-5 melanoma, -76.5% (active). The growth is -82.4% (active) in the assay on UACC-62 melanoma; -60.8% (active) in the assay on LOX IMVI melanoma; -64.3% (active) in the assay with SK-MEL-28 melanoma; -61.1% (active) in the assay with SK-MEL-2 melanoma; 19.7% in the assay with EKVX NSCLC; 6.22% (active) in the assay with SN12C renal. For the same compound, the growth is -54.5% (active) in the assay with UO-31 renal; -27.9% (active) in the assay with TK-10 renal; -13.8% (active) in the assay with ACHN renal; -35.3% (active) in the assay with CAKI-1 renal; -68.4% (active) with A498 renal; 5.24% (active) in the assay on CCRF-CEM leukemia. For the same compound, the growth in the assay on MOLT-4 leukemia was -11.2% (active).

For the compound `O=C1C2=C(C(=O)c3c(O)ccc(O)c31)N(c1cccnc1)Cc1ccccc1O2`, the growth in the assay on HCT-15 colon was -32.8% (active); in the assay with HT29 colon, -60.4% (active); with SNB-75 CNS, 22.1%; in the assay with SNB-19 CNS it was 5.25% (active); in the assay with PC-3 prostate, -31.7% (active); with SK-MEL-5 melanoma it was 11.4%. The growth in the assay on UACC-62 melanoma was -76.5% (active); in the assay with LOX IMVI melanoma, -64.6% (active); in the assay on SK-MEL-28 melanoma it was -72% (active); with SK-MEL-2 melanoma, -42.6% (active); in the assay on EKVX NSCLC, 2.08% (active); in the assay with SN12C renal it was -43.8% (active). For the same compound, the growth in the assay with UO-31 renal was -83.5% (active); with TK-10 renal, -99.2% (active); in the assay on ACHN renal, -85.4% (active); with CAKI-1 renal, -96.2% (active); with A498 renal it was 99%; in the assay with CCRF-CEM leukemia, -1.32% (active). Besides, in the assay on MOLT-4 leukemia, the growth was -18.5% (active).

`CCC(=O)Oc1ccc2c(c1)CC[C@@H]1[C@@H]2CC[C@]2(C)C[C@H](OC(=O)CC)C[C@@H]12`: the growth with HCT-15 colon was 38.9%; in the assay on HT29 colon it was 110%; with SNB-75 CNS, 46%; with SNB-19 CNS it was 77.7%; in the assay on PC-3 prostate it was 63.1%; with SK-MEL-5 melanoma it was 60.4%. Moreover, the growth in the assay with UACC-62 melanoma is 49.1%; in the assay with LOX IMVI melanoma, 76.8%; in the assay with SK-MEL-28 melanoma, 73.7%; in the assay on SK-MEL-2 melanoma it was 75.1%; in the assay with EKVX NSCLC it was 62.7%; in the assay with SN12C renal, 70.4%. In addition, the growth in the assay on UO-31 renal was 71.7%; in the assay on TK-10 renal, 105%; in the assay with ACHN renal it was 73%; in the assay with CAKI-1 renal, 64.8%; in the assay on A498 renal it was 7.94% (active); in the assay with CCRF-CEM leukemia, 74.6%. Moreover, the growth in the assay on MOLT-4 leukemia was 51.1%.

As to `COc1ccc(C(=O)c2cc(OC)c(OC)c(OC)c2)cc1/C=C/C(=O)c1ccc(OC)c(OC)c1`, the growth was 12.8% with HCT-15 colon; 9.61% (active) with HT29 colon; 22.9% in the assay on SNB-75 CNS; 33.2% with SNB-19 CNS; 33.9% in the assay on PC-3 prostate; 21.5% in the assay on SK-MEL-5 melanoma. Besides, the growth is 24.8% in the assay with UACC-62 melanoma; 10.9% in the assay on LOX IMVI melanoma; 21.8% in the assay on SK-MEL-28 melanoma; 20.9% in the assay on SK-MEL-2 melanoma; 42.3% in the assay with SN12C renal; 26.3% in the assay on UO-31 renal. Further, the growth in the assay on TK-10 renal was 63.8%; with ACHN renal, 20.4%; in the assay with A498 renal, 74.1%; in the assay on CCRF-CEM leukemia, 6.83% (active); in the assay with MOLT-4 leukemia, 12.8%.

Turning to `CCOC(=O)c1cc(/C(=N\O)c2cc(OC)c(OC)c(OC)c2)n2cc(C)cc(C)c12`, the growth with HCT-15 colon was 17.9%; with HT29 colon, 6.89% (active); with SNB-75 CNS, 25.1%; in the assay with SNB-19 CNS, 40.5%; in the assay with PC-3 prostate, 41%; in the assay with SK-MEL-5 melanoma it was 12.1%. The growth in the assay with UACC-62 melanoma is 19.8%; in the assay on LOX IMVI melanoma, 31.8%; in the assay on SK-MEL-28 melanoma it was 56.1%; with SK-MEL-2 melanoma, 2.79% (active); in the assay on EKVX NSCLC, 37.7%; in the assay with SN12C renal, 30.3%. In addition, the growth was 48.7% in the assay on UO-31 renal; 26.7% with TK-10 renal; 10.5% in the assay with ACHN renal; 37.1% in the assay with CAKI-1 renal; -6.21% (active) in the assay with A498 renal; 9.43% (active) with CCRF-CEM leukemia. Moreover, the growth in the assay on MOLT-4 leukemia was 9.33% (active).

As for `COc1cc(OC)cc(-c2n[nH]nc2-c2ccc3c(c2)OCO3)c1`, the growth was 25.7% in the assay with HCT-15 colon; 1% (active) with HT29 colon; -8.14% (active) in the assay on SNB-75 CNS; 45.1% in the assay with SNB-19 CNS; 19.4% in the assay on PC-3 prostate; 20.2% with SK-MEL-5 melanoma. Also, the growth in the assay with UACC-62 melanoma is 27.5%; with LOX IMVI melanoma it was 34.4%; in the assay with SK-MEL-28 melanoma, 32%; in the assay with SK-MEL-2 melanoma it was 14.4%; in the assay on SN12C renal, 49.1%; in the assay on UO-31 renal, 44.9%. Further, the growth in the assay on TK-10 renal was 59.5%; with ACHN renal, 42.7%; in the assay with CAKI-1 renal, 36.5%; in the assay with A498 renal, -1.56% (active); with CCRF-CEM leukemia it was 10.4%; with MOLT-4 leukemia it was 31.3%.
